# Measurements reported in PubChem BioAssay (NCATS).
# Inconclusive results are not listed. Calls of active or inactive are those of the source. Unless noted, the call rests on the fitted dose curve; in most records, active means well fitted curve in the direction sought with a large enough effect; inconclusive means small, poorly fitted or top-dose-only effect, or another doubt; inactive means no such curve, though single readings can be large; an effect the other way counts as inactive or inconclusive.
# Columns and labels:
# [1] = target: Cytochrome P450 3A4 (Homo sapiens) (UniProt P08684); test: qHTS Assay for Activators of Cytochrome P450 3A4 (AID 885); further: nearly all actives have a fitted effect of over 65% in size
# Cytochrome P450 3A4 (Homo sapiens), sequence (P08684 whole entry, looked up): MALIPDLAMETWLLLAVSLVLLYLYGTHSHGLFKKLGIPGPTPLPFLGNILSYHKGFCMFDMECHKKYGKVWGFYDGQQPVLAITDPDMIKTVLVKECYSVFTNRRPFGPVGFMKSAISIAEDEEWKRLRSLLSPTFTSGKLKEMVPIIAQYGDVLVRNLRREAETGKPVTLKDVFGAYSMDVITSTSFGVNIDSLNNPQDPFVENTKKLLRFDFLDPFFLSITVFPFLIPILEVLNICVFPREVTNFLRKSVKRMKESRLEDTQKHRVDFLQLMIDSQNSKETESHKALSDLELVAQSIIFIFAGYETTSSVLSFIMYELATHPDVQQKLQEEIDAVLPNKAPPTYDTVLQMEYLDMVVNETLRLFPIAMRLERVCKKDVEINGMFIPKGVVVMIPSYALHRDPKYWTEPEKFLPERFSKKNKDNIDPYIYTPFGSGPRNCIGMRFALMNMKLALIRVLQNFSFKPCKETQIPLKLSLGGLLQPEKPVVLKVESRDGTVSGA
# Method in brief: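 Luminescent readout of luciferin formed from 25 uM Luciferin-PPXE (KM level) by 20 nM CYP3A4 in 200 mM KPO4, with 60 min NADPH-driven reaction at room temperature after 10 min compound exposure. Ketoconazole (57 uM) defined 100% inhibition.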
# [2] = target: Bile acid receptor (Homo sapiens) (UniProt Q96RI1); test: qHTS assay for small molecule agonists of farnesoid X receptor signaling (AID 588527; calls by dose curve;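 further: series mostly up to about 77 µM; 0% = vehicle basal and 100% = reference agonist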); settings: HEK293T FXR-UAS-bla, beta-lactamase ratio, 16 h; activation: stronger effect = higher value
# Bile acid receptor (Homo sapiens), sequence (Q96RI1 whole entry, looked up): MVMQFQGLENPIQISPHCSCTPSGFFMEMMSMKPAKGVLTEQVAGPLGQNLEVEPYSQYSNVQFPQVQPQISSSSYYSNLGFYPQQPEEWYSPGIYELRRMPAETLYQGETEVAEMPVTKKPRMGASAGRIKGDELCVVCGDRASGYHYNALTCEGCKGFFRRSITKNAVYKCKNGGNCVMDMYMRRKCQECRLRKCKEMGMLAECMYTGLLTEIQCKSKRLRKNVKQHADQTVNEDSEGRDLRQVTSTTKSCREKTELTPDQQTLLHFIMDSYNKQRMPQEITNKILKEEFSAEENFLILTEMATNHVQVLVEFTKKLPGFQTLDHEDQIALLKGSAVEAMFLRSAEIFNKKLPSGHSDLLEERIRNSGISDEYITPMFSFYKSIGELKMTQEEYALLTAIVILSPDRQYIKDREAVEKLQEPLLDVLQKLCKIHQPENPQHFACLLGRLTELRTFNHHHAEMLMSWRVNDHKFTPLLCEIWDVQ
# Method in brief: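 Agonist-mode beta-lactamase reporter in GeneBLAzer FXR-UAS-bla HEK293T cells, titration up to 92 uM, 16 h exposure at 37 C, CCF4 fluorescence. Response scaled to DMSO (0%) and 100 uM chenodeoxycholic acid (100%), then Hill-fitted for EC50 and efficacy.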
# [3] = target: Peroxisome proliferator-activated receptor delta (Homo sapiens) (UniProt Q03181); test: qHTS assay for small molecule agonists of peroxisome proliferator-activated receptor delta signaling (AID 588534; calls by dose curve;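 further: 0% = DMSO basal wells and 100% = positive control agonist at 10 µM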)
# Peroxisome proliferator-activated receptor delta (Homo sapiens), sequence (Q03181 whole entry, looked up): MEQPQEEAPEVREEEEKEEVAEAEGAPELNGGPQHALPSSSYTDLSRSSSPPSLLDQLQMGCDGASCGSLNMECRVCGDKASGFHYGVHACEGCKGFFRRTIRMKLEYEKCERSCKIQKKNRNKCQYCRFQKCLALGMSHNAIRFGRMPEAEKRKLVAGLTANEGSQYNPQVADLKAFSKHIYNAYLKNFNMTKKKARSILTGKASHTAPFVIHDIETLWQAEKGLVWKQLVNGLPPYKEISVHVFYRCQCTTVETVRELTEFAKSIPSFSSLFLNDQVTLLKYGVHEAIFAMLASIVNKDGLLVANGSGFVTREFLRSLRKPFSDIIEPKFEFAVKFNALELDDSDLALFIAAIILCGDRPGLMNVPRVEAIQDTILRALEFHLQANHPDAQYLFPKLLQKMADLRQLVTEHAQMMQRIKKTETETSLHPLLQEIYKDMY
# Method in brief: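 Titration series tested in agonist mode on beta-lactamase reporter cells; 18 hrs at 37 C after a 5 hr pre-incubation. Readout: CCF4 fluorescence, 2 hrs RT. Hill equation gives EC50 and maximal response.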
# [4] = target: Nuclear receptor ROR-gamma (Homo sapiens) (UniProt P51449); test: qHTS assay for small molecule antagonists of the retinoid-related orphan receptor gamma (ROR-gamma) signaling pathway (AID 651802);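 further: CHO cells with doxycycline-induced ROR-gamma expression; luciferase reporter luminescence driven by ROR response element; series mostly up to about 92 µM; on the % scale 0 is the no-effect control and ±100 the full control effect; nearly all actives have a fitted effect of over 60% in size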
# Method in brief: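 Luciferase read-out: ONE-Glo luminescence after 30 min at room temperature, following 16hr doxycycline induction at 37C, 5% CO2 of CHO cells with TET-inducible ROR and RORE-LUC reporter; decreased luminescence = reduced reporter activity.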
# [5] = target: Glucocorticoid receptor (Homo sapiens) (UniProt P04150); test: qHTS assay for small molecule agonists of glucocorticoid receptor signaling (AID 588532; active means well fitted curve in the direction sought with a large enough effect in the signal ratio, with a control signal flat; the % refers to the signal ratio;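 further: 100% = dexamethasone at 0.1 µM and 0% = DMSO only wells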); settings: HeLa MMTV-bla, beta-lactamase ratio, agonist, 18 h; activation: stronger effect = higher value, percent of dexamethasone control, DMSO zero
# Glucocorticoid receptor (Homo sapiens), sequence (P04150 whole entry, looked up): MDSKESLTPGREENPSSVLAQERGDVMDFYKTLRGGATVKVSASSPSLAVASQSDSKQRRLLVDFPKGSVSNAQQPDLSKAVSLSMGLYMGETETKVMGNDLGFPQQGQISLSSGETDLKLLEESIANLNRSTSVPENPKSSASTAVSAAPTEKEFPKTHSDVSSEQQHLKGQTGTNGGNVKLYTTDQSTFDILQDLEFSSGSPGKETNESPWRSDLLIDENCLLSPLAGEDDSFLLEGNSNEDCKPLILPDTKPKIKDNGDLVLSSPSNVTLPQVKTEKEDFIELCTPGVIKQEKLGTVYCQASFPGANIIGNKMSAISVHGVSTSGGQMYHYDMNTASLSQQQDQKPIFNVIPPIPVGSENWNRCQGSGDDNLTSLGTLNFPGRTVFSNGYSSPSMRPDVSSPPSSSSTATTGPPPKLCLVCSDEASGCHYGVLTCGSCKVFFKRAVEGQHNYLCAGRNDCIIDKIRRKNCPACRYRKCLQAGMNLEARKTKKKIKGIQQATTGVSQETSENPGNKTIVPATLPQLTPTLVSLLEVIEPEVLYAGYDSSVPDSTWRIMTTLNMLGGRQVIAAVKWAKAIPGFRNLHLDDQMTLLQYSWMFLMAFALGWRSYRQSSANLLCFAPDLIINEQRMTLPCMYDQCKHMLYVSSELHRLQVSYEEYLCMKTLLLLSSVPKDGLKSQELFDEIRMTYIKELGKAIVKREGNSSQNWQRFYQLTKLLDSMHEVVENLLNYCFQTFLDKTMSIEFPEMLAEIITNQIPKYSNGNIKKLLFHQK
# Method in brief: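 Titration series, up to 92 uM, applied to GRE-bla HeLa cells for 18 h at 37 C. Detection by CCF4 FRET substrate after 2 h at RT.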
# [6] = target: Glucocorticoid receptor (Homo sapiens) (UniProt P04150); test: qHTS assay for small molecule antagonists of glucocorticoid receptor signaling (AID 588533; active means well fitted inhibition curve with a large enough effect in the signal ratio, with a control signal flat, not every such curve was filed as active; the % refers to the signal ratio;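 further: cells stimulated with 2 nM dexamethasone as agonist; on the % scale 0 is the no-effect control and ±100 the full control effect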)
# Method in brief: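 Antagonist-mode qHTS: compound titrations added to GRE-bla HeLa cells, then dexamethasone 2 nM final; 18 h, 37 C. CCF4 FRET fluorescence normalized to dexamethasone and DMSO; IC50 from Hill fit.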
# [7] = qHTS assay for small molecule antagonists of peroxisome proliferator-activated receptor delta signaling (AID 588535; active means well fitted inhibition curve with a large enough effect in the signal ratio, with a control signal flat, not every such curve was filed as active; the % refers to the signal ratio;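 on max response: cells co-treated with a PPAR-delta agonist as stimulator during compound exposure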); settings: HEK293T PPARd-UAS-bla, beta-lactamase FRET ratio, 18 h; 460 nm channel
# Method in brief: (§1)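 Compounds tested in titration on PPAR-delta-UAS-bla HEK293T cells grown in charcoal/dextran-stripped serum (2%); beta-lactamase activity read via CCF4 emission at 460 and 530 nm.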
# [8] = target: Peroxisome proliferator-activated receptor delta (Homo sapiens) (UniProt Q03181); test: as above
# Method in brief: as §1
# [9] = target: Peroxisome proliferator-activated receptor gamma (Homo sapiens) (UniProt P37231); test: qHTS assay for small molecule agonists of peroxisome proliferator-activated receptor gamma signaling (AID 588536; active means well fitted curve in the direction sought with a large enough effect in the signal ratio, with a control signal flat, not every such curve was filed as active; the % refers to the signal ratio;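 further: 0% = DMSO basal wells and 100% = rosiglitazone at 2 µM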)
# Peroxisome proliferator-activated receptor gamma (Homo sapiens), sequence (P37231 whole entry, looked up): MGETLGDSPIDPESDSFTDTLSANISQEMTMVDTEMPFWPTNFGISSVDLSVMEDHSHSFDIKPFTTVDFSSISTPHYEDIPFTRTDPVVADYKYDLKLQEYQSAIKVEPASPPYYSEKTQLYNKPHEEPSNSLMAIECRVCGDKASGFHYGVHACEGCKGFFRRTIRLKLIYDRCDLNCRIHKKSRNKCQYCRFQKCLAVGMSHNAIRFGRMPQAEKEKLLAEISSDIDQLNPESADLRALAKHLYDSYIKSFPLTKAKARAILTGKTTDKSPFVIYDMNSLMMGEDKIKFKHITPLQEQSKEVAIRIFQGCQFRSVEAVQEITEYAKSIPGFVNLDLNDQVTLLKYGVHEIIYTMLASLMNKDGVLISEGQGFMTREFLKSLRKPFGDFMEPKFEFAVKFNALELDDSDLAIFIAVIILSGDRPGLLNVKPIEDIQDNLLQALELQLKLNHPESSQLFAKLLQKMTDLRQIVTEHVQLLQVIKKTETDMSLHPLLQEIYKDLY
# Method in brief: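 This is an agonist-mode beta-lactamase reporter assay in HEK293 PPAR-gamma-UAS-bla cells with 1% charcoal/dextran FBS. Compound titrations ran 16 h at 37 C before CCF4 detection. EC50 and efficacy are Hill fits scaled to 2 uM rosiglitazone (100%) and DMSO basal.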
# [10] = target: Peroxisome proliferator-activated receptor gamma (Homo sapiens) (UniProt P37231); test: qHTS assay for small molecule antagonists of peroxisome proliferator-activated receptor gamma signaling (AID 588537; active means well fitted inhibition curve with a large enough effect in the signal ratio, with a control signal flat, not every such curve was filed as active; the % refers to the signal ratio;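 further: reporter cells co-stimulated with 50 nM rosiglitazone agonist during compound treatment; % of control where 0% means no effect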)
# Method in brief: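 HEK293 cells, PPAR-gamma-UAS-bla, 3000/well. Pre-incubation 6-6.5 h, 37 C. Compound titration with rosiglitazone 50 nM final, 16 h. CCF4 dye, 2 h RT, dual-emission fluorescence.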
# [11] = qHTS assay for small molecule agonists of retinoid X receptor alpha signaling (AID 588544; calls by dose curve;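 on activation: 0% = DMSO basal wells and 100% = reference agonist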); settings: HEK293T RXRa-UAS-bla, beta-lactamase reporter, 18 h; 530 nm emission
# [12] = target: Retinoic acid receptor RXR-alpha (Homo sapiens) (UniProt P19793); test: as above
# Retinoic acid receptor RXR-alpha (Homo sapiens), sequence (P19793 whole entry, looked up): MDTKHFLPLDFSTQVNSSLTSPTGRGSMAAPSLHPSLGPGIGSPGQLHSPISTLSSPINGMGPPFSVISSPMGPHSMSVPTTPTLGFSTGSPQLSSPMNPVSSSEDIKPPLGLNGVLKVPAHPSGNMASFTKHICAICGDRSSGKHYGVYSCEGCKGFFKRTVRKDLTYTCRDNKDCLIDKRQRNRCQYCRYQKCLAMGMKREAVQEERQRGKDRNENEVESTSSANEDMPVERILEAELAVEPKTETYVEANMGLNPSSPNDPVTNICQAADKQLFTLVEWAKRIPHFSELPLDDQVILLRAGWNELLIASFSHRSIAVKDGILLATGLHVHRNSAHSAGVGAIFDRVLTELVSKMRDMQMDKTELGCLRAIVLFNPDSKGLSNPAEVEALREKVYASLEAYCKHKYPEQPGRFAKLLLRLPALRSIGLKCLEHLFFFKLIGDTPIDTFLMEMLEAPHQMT
# [13] = target: Thyroid hormone receptor beta (Homo sapiens) (UniProt P10828); test: qHTS assay for small molecule agonists of thyroid hormone receptor beta signaling (AID 588545; calls by dose curve;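 further: 0% = DMSO only and 100% = 10 nM T3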)
# Thyroid hormone receptor beta (Homo sapiens), sequence (P10828 whole entry, looked up): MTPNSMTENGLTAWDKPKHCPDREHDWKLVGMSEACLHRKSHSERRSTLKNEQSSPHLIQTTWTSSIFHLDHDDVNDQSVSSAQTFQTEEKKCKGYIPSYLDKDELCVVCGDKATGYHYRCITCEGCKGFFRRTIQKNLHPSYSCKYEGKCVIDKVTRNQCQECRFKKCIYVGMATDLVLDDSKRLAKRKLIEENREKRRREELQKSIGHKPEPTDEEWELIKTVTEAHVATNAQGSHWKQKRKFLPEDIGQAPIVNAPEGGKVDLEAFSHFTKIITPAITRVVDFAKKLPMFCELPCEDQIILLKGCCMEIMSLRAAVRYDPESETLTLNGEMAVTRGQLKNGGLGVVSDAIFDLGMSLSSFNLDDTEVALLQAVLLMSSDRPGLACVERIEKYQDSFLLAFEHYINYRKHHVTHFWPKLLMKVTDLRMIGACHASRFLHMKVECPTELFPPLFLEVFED
# Method in brief: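 TR-UAS-bla-GripTite HEK 293 cells in medium with 2% charcoal/dextran FBS, 0.1 mM NEAA and 1 mM sodium pyruvate were treated with titrated compounds for 18 hrs at 37 C. Beta-lactamase reporter was read with CCF4 dye (ex 405, em 460/530 nm); EC50 from Hill fits.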
# [14] = qHTS assay for small molecule antagonists of retinoid X receptor alpha signaling (AID 588546; active means well fitted inhibition curve with a large enough effect in the signal ratio, with a control signal flat, not every such curve was filed as active; the % refers to the signal ratio;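 further: cells stimulated with 9-cis-retinoic acid as agonist; on the % scale 0 is the no-effect control and ±100 the full control effect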); settings: HEK293T RXRa-UAS-bla, beta-lactamase ratio, antagonist mode; measured here: W530 green channel, cytotoxicity proxy
# Method in brief: (§2)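 Beta-lactamase reporter inhibition, read as CCF4 fluorescence ratio (ex 405, em 460/530 nm) after 2 h at RT. HEK293T UAS-bla cells, 2500/well, were stimulated with 9-cis-RA at 500 or 100 nM final alongside test compound for 18 h at 37 C.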
# [15] = target: Retinoic acid receptor RXR-alpha (Homo sapiens) (UniProt P19793); test: as above; settings: HEK293T RXRa-UAS-bla, beta-lactamase ratio, antagonist mode
# Method in brief: as §2
# [16] = target: Thyroid hormone receptor beta (Homo sapiens) (UniProt P10828); test: qHTS assay for small molecule antagonists of thyroid hormone receptor beta signaling (AID 588547; active means well fitted inhibition curve with a large enough effect in the signal ratio, with a control signal flat, not every such curve was filed as active; the % refers to the signal ratio;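 further: cells stimulated with 0.4 nM T3 agonist during compound exposure; series mostly up to about 77 µM; on the % scale 0 is the no-effect control and ±100 the full control effect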); settings: TR-UAS-bla HEK293, beta-lactamase ratio, antagonist mode, 18 h
# Method in brief: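 TR-UAS-bla GripTite HEK293 cells in 2% charcoal/dextran FBS medium were preincubated 4 h at 37 C, given compound (0.59 nM to 92 uM) plus 0.4 nM T3 (final) for 18 h, then CCF4 for 2 h at RT; Hill fit gave IC50.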
# [17] = qHTS assay for small molecule activators of the p53 signaling pathway (AID 651743; active means well fitted activation curve with a large enough effect in the signal ratio, not every such curve was filed as active; the % refers to the signal ratio; further: series mostly up to about 92 µM; % of control where 0% means no effect); settings: HCT-116 p53RE-bla, beta-lactamase FRET ratio, 16 h; activation: stronger effect = higher value
# Method in brief: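 Here HCT-116 cells with an integrated p53-responsive beta-lactamase gene were incubated with compounds (16 hours, 37 C) after a 5-hour plating period; beta-lactamase activity was detected as fluorescence intensity via B/G FRET substrate.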
# [18] = qHTS assay for environmental chemicals that activate the Aryl hydrocarbon Receptor (AhR) signaling pathway (AID 651777); settings: 1A2-DRE human hepatoma cells, luciferase, 24 h; activation: stronger effect = higher value; further: % of control where 0% means no effect; nearly all actives have a fitted effect of over 15% in size
# Method in brief: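 Concentration–response screening used 1,200 1A2-DRE cells per well, 24 hr compound exposure (37 C, 5% CO2), and One-Glo luminescence as the AhR-driven CYP1A2 reporter signal.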
# [19] = target: Peroxisome proliferator-activated receptor alpha (Homo sapiens) (UniProt Q07869); test: qHTS assay for small molecule agonists of the peroxisome proliferator-activated receptor alpha (PPARalpha) signaling pathway (AID 651778); settings: PathHunter PPARalpha complementation, chemiluminescence, 6 h; max response: stronger effect = higher value; further: % of control where 0% means no effect
# Peroxisome proliferator-activated receptor alpha (Homo sapiens), sequence (Q07869 whole entry, looked up): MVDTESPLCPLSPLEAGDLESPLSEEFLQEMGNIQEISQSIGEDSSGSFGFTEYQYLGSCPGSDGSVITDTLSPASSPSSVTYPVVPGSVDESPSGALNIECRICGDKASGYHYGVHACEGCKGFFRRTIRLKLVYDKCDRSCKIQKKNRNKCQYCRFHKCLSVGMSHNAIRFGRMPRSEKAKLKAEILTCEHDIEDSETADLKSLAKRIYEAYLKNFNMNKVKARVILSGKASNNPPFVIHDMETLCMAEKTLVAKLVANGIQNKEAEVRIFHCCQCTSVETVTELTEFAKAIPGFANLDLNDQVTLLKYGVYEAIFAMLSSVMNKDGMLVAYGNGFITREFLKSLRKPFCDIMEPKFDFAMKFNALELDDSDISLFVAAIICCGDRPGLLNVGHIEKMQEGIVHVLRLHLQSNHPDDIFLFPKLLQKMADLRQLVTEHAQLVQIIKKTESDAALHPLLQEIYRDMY
# Method in brief: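 Cells plated at 2,000/well and held overnight at 37 C, 5% CO2, then compound added by pin tool for 6 hr; after PathHunter detection reagent and 60 min at room temperature, chemiluminescence from enzyme complementation was read.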
# [20] = qHTS assay for small molecule agonists of the antioxidant response element (ARE) signaling pathway measured by Nrf2-dependant transcriptional activity - cell viability counter screen (AID 720653; active means well fitted curve in the direction sought with a large enough effect in the repeat runs; an effect the other way counts as inactive or inconclusive; further: potency means the concentration at half of the fitted maximal effect); settings: ARE-bla HepG2 viability, CellTiter-Glo ATP luminescence, 16 h; max response: stronger effect = lower value
# Method in brief: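 ARE-bla HepG2 cells (2,000/well) rested 5 hrs at 37C/5% CO2, then exposed to compounds in DMSO for 16 hrs. Viability was read in the same wells as intracellular ATP by luminescence, 30 min at room temperature after reagent addition.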
# [21] = qHTS assay for cell viability of HEK293 cells (AID 743288); settings: ATP luminescence (CellTiter-Glo), 18 h; max response: stronger effect = lower value; further: nearly all actives have a fitted effect of over 50% in size; further: potency means the concentration at half of the fitted maximal effect
# Method in brief: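 Steps: plate 2,000 parental HEK293 cells per well; incubate ≥5 h, 37 C; add compounds in DMSO; incubate 18 h, 37 C; add CellTiter-Glo; wait 30 min at room temperature; read luminescence.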
# [22] = qHTS assay for cell viability of the p53RE-bla HCT-116 cell line (AID 743292); further: on the % scale 0 is the no-effect control and ±100 the full control effect; nearly all actives have a fitted effect of over 55% in size
# Method in brief: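 Compound-exposed HCT-116 (p53RE-bla) cells, 4,000 per well, were kept 16 h at 37 C following a 5 h preincubation. Cell number was estimated from total ATP by CellTiter-Glo luminescence read after 30 min at room temperature.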
# [23] = target: Nuclear receptor subfamily 1 group I member 2 (Rattus norvegicus) (UniProt Q9R1A7); test: qHTS assay for small molecule activators of the rat pregnane X receptor (rPXR) signaling pathway (AID 651751; call rule not given here; further: 0% is about no effect); settings: rPXR reporter cells, luciferase (One-Glo), 24 h
# Nuclear receptor subfamily 1 group I member 2 (Rattus norvegicus), sequence (Q9R1A7 whole entry, looked up): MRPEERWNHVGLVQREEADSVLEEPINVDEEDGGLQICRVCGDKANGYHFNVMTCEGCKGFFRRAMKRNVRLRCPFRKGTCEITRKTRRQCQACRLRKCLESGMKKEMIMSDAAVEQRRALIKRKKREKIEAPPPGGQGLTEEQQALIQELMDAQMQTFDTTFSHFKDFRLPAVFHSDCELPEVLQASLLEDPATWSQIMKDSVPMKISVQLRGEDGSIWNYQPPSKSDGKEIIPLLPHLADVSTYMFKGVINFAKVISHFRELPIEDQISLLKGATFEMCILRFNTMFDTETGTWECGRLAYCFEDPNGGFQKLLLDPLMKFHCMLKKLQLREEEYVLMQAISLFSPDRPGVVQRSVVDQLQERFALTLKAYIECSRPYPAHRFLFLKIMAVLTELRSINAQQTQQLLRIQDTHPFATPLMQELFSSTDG
# [24] = target: Vitamin D3 receptor (Homo sapiens) (UniProt P11473); test: qHTS assay for small molecule agonists of vitamin D receptor signaling (AID 588543; calls by dose curve;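 further: 0% = DMSO basal and 100% = reference agonist control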)
# Vitamin D3 receptor (Homo sapiens), sequence (P11473 whole entry, looked up): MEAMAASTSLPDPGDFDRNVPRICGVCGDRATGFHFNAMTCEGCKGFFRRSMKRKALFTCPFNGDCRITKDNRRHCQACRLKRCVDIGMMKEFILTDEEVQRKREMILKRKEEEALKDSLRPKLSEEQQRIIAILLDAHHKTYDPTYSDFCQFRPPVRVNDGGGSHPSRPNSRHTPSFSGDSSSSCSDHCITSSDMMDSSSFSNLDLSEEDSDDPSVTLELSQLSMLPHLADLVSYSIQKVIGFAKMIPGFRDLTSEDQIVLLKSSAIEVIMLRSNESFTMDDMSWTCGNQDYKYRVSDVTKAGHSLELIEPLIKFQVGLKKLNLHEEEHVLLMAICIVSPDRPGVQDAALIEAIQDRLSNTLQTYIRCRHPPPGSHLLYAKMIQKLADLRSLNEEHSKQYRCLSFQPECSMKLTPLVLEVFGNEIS
# Method in brief: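 VDR-UAS-bla HEK293T cells, 2000/well, 2% charcoal-stripped FBS; compound titration 16 h at 37 C; CCF4 beta-lactamase ratio read. Normalized to 50 nM 1-alpha,25-dihydroxyvitamin D3 (100%) and DMSO; Hill fit gives EC50, efficacy.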
# [25] = qHTS assay for small molecule agonists of the antioxidant response element (ARE) signaling pathway measured by Nrf2-dependant transcriptional activity (AID 720636; active means well fitted curve in the direction sought with a large enough effect in the repeat runs; an effect the other way counts as inactive or inconclusive; further: % of control where 0% means no effect)
# Method in brief: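 Attachment 6 hr at 37 C, then compound versus DMSO vehicle for 16 hr in ARE-luc HepG2 cells (1% dialyzed FBS); luminescence recorded 30 min after ONE-Glo addition at room temperature.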
# [26] = qHTS assay for small molecule activators of the human pregnane X receptor (PXR) signaling pathway (AID 720659; call rule not given here; further: 0% is about no effect)
# [27] = qHTS assay for small molecule activators of the nuclear factor-kappa B (NF-kB) signaling pathway (AID 651749; active means well fitted activation curve with a large enough effect in the signal ratio; the % refers to the signal ratio; further: series mostly up to about 77 µM; % of control where 0% means no effect); settings: NF-kB-bla ME-180 cells, beta-lactamase FRET ratio, 16 h; activation: stronger effect = higher value
# Method in brief: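 Beta-lactamase reporter expression, controlled by NF-kB response elements in ME-180 cells, was quantified fluorometrically via FRET disruption; cells at 2,000/well had been incubated with 23 nL test compound for 16 hr.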
# [28] = target: Vitamin D3 receptor (Homo sapiens) (UniProt P11473); test: qHTS assay for small molecule antagonists of vitamin D receptor signaling (AID 588541; calls by dose curve;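 further: receptor activated by calcitriol during compound treatment; series mostly up to about 77 µM; on the % scale 0 is the no-effect control and ±100 the full control effect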)
# Method in brief: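 VDR-UAS-bla HEK293T cells (2000/well, 2% charcoal-stripped FBS) were treated with titrated compounds plus 1-alpha,25-dihydroxyvitamin D3 (50 nM or 3 nM final) for 16 h at 37 C. CCF4 beta-lactamase fluorescence was read; Hill fits gave IC50.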
# [29] = qHTS assay for small molecule agonists of the antioxidant response element (ARE) signaling pathway (AID 651741; active means well fitted activation curve with a large enough effect in the signal ratio; the % refers to the signal ratio; further: potency means the concentration at half of the fitted maximal effect)
# Method in brief: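 Beta-lactamase reporter expression driven by the antioxidant response element in HepG2 cells was detected by fluorescence with LiveBLAzer B/G FRET substrate (2 h, room temperature) following 16 h compound treatment at 37 C.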
smiles,measurement,setting,value
Cc1cc(C)c(N)cc1C,Potency,[1],inactive
same,activation,[2],-1.7% (inactive)
same,outcome,[3],inactive
same,Potency,[4],inactive
CCNc1nc(Cl)nc(NC(C)(C)C#N)n1,activation,[5],-6.13% (inactive)
same,Potency,[6],inactive
same,outcome,[3],inactive
same,max response,[7],32.2%
same,Potency,[8],inactive
same,Potency,[9],inactive
same,Potency,[10],inactive
same,max response,[11],-4.23%
same,Potency,[12],inactive
same,Potency,[13],inactive
same,max response,[14],0.495%
same,max response,[15],-7.14% (inactive)
same,activity change % (negative = inhibition),[16],-10.7% (inactive)
same,activation,[17],-4.15% (inactive)
same,activation,[18],1.84% (inactive)
same,max response,[19],0.299% (inactive)
same,max response,[20],-18.8% (inactive)
same,max response,[21],4.63% (inactive)
same,Potency,[22],inactive
same,max response,[23],-0.0883% (inactive)
[Cu+2].[O-]c1cccc2cccnc12.[O-]c1cccc2cccnc12,activation,[2],-9.69% (inactive)
same,outcome,[24],inactive
same,Potency,[13],inactive
same,activation,[17],-8.29% (inactive)
same,activation,[18],-12.2% (inactive)
same,max response,[19],-9.55% (inactive)
same,Potency,[25],inactive
same,Potency,[20],11.2 µM (active)
same,Potency,[21],31.6 µM (active)
same,Potency,[22],inactive
same,outcome,[26],inactive
OC(c1ccc(Cl)cc1)(c1cncnc1)c1ccccc1Cl (configuration not stated),activation,[5],-10.1% (inactive)
same,outcome,[3],inactive
same,max response,[7],31.8%
same,Potency,[8],inactive
same,outcome,[24],inactive
same,Potency,[13],inactive
same,max response,[14],8.06%
same,max response,[15],-39.6% (inactive)
same,activity change % (negative = inhibition),[16],5.6% (inactive)
same,activation,[17],-2.63% (inactive)
same,activation,[18],2.31% (inactive)
same,max response,[19],-4.62% (inactive)
same,Potency,[25],inactive
same,max response,[20],-4.24% (inactive)
same,max response,[21],-17.1% (inactive)
same,Potency,[22],inactive
c1ccc2c(c1)oc1ccccc12,activation,[5],0.193% (inactive)
same,outcome,[3],inactive
same,max response,[7],3.99%
same,Potency,[8],inactive
same,max response,[11],-6.25%
same,Potency,[12],inactive
same,Potency,[13],inactive
same,max response,[14],-9.11%
same,max response,[15],10.8% (inactive)
same,activation,[17],-2.47% (inactive)
same,activation,[27],-1.03% (inactive)
same,max response,[19],0.628% (inactive)
same,max response,[20],-12.3% (inactive)
same,max response,[21],-8.74% (inactive)
same,Potency,[22],inactive
same,max response,[23],-0.589% (inactive)
same,outcome,[26],inactive
Oc1ccc(C(c2ccc(O)cc2)(C(F)(F)F)C(F)(F)F)cc1,activation,[5],-15.3% (inactive)
same,outcome,[3],inactive
same,max response,[7],-38.3%
same,Potency,[8],inactive
same,Potency,[28],inactive
same,outcome,[24],inactive
same,Potency,[29],48.6 µM (active)
same,activation,[17],22.5% (inactive)
same,activation,[27],-2.42% (inactive)
same,activation,[18],0.672% (inactive)
same,max response,[20],-1.13% (inactive)
same,max response,[21],-18.6% (inactive)
same,Potency,[22],inactive
same,max response,[23],0.831% (inactive)
